Source: PubChem BioAssay
MCF10A rerep: A quantitative high throughput screen for small molecules that induce DNA re-replication in MCF 10a normal breast cells. AID 624296, 2012. 2.9% of 350,000 active. MCF 10A DNA re-replication, Hoechst nuclear intensity, 48 h. Potency, µM (titrated, usually from 46.1 µM), usual class: activators; also: nearly all actives have a fitted effect of over 50% in size
KB-V1 MDR tox: qHTS assay for MDR1-selective chemotherapeutics: Primary screen using the drug-selected MDR subline cells KB-V1; KB-V1 MDR cells viability, CellTiter-Glo, 72 h; Potency, µM (doses to about 46.1 µM), hits mostly cytotoxic; 3.4% of 400,000 active; also: nearly all actives have a fitted effect of over 60% in size
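Drug-selected KB-V1 cells, grown in DMEM lacking phenol red with 10% FBS, receive compound titrations; after three days at 37 degrees C, surviving cell ATP is quantified by CellTiter-Glo luminescence and responses normalized and curve-fitted.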
ALOX12 inh: Primary qHTS assay for inhibitors of human arachidonate 12S-lipoxygenase (ALOX12): Round 2; purified 12hLO, xylenol orange hydroperoxide absorbance; 1.1% of 580,000 active; Potency, µM (titrated, usually from 108 µM), usual class: inhibitors
Target sequence (P18054 whole entry, looked up): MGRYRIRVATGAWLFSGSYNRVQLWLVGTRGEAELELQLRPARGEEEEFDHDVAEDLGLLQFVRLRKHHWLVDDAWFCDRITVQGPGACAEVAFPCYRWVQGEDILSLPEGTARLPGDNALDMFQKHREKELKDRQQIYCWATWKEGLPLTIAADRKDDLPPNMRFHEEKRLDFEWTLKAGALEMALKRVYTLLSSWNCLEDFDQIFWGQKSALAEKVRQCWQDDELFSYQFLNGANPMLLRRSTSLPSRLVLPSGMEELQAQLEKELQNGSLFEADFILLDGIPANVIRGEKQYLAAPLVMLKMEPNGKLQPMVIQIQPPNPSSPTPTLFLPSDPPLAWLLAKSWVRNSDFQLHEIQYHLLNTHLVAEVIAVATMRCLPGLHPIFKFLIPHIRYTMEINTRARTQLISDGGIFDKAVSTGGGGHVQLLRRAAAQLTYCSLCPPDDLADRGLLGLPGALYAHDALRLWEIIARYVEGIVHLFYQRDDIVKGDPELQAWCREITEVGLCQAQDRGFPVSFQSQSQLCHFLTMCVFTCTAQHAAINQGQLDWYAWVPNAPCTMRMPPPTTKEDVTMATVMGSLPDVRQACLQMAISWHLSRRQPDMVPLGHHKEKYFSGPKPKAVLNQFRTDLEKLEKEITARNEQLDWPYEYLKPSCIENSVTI
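Purified human 12hLO at 150 nM in 25 mM Hepes, 0.01% Triton X-100, pH 7.0, preincubated 15 min at room temperature with compound. Reaction started with 40 uM arachidonic acid, 30 min at room temperature. Hydroperoxide measured by Fe-xylenol orange, 573/405 nm absorbance ratio.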
KB-3-1 tox: qHTS assay for MDR1-selective chemotherapeutics: Primary screen using the parental adenocarcinoma cell KB-3-1; KB-3-1 viability, CellTiter-Glo ATP luminescence, 72 h; AID 1347075, 2019; Potency, µM (titrated, usually from 46.1 µM), most hits filed as cytotoxic; 1.4% of 400,000 active; also: nearly all actives have a fitted effect of over 60% in size
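Viability of parental KB-3-1 cells, measured by CellTiter-Glo luminescence, followed a 72 h incubation at 37 °C with pinned compounds in phenol-red-free DMEM containing 10% FBS.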
PINK1 modulator: A Quantitative High throughput Screen to Identify Chemical Modulators of PINK1 Expression; PINK1 immunofluorescence, high-content cytometry, 24 h; Potency, µM (highest dose often 76.6 µM), usual class: activators; 0.2% of 410,000 active; AID 624263, 2012; active = well fitted activation curve with a large enough effect; inconclusive = small, poorly fitted or top-dose-only effect; cell line not stated here; also: nearly all actives have a fitted effect of over 65% in size
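PINK1 protein, normally rapidly degraded, was detected by immunofluorescence after 24 hour compound treatment of a stable cell line. Titration data (5 concentrations) came from laser-scanning cytometry, with CCCP-treated wells as controls.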
SW480 rerep: A quantitative high throughput screen for small molecules that induce DNA re-replication in SW480 colon adenocarcinoma cells | AID 624297, 2012 | Potency, µM (doses to about 46.1 µM), usual class: activators | SW480 DNA re-replication, Hoechst DNA content imaging, 48 h | 1.8% of 340,000 active; also: nearly all actives have a fitted effect of over 55% in size
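Readout is total intensity of Hoechst-stained nuclei, excited at 405 nm and collected at 500-530 nm. Compound treatment lasted 48 hr at 37 C in 5% CO2 before staining.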
A number is an active result; ! = not active in a repeat; [ ] = another dose, or the depositor's remark. Sampled rows, rich in hits. Any-hit rate of the full collection: about 5.8%. Unless noted, calls follow the shape of the dose curve; as a rule, active = well fitted curve in the direction sought with a large enough effect; inconclusive = small, poorly fitted or top-dose-only effect, or another doubt; inactive = no such curve, though single readings can be large; an effect the other way counts as inactive or inconclusive.

For C/C(CC(C)C)=N\NC(=O)CC#N the results were ALOX12 inh inactive.
For CN(C)C(=O)c1ccc2c(c1)n(Cc1ccc(F)cc1)c(=O)c1ccnn12 the results were ALOX12 inh inactive.
Screening Nc1nccnc1C(=O)NCC#Cc1ccccc1 returned ALOX12 inh inactive.
COc1ccc([C@H]2C[C@@H](O)[C@@H](O)[C@@H]2NCc2cn(C)c3ccccc23)cc1 was read as ALOX12 inh 39.8µM.
For c1ccc(-c2noc(-c3ccno3)n2)nc1 the results were MCF10A rerep inactive, KB-V1 MDR tox inactive, ALOX12 inh inactive, KB-3-1 tox inactive, PINK1 modulator inactive and SW480 rerep inactive.
O=C(CC1C=CCC1)N(Cc1ccncc1)C1CC1 (stereo unspecified) was read as ALOX12 inh inactive.
Screening COc1ccc([N+](=O)[O-])cc1COc1cc(C)cc2oc(=O)cc(-c3ccccc3)c12 returned MCF10A rerep 12µM, KB-V1 MDR tox 6.5µM, ALOX12 inh inactive, KB-3-1 tox 21µM, PINK1 modulator inactive and SW480 rerep inconclusive.
Screening CC(NC(C)c1ccccc1Cl)c1ccc(F)cc1 (stereo unspecified) returned ALOX12 inh inactive.
`COc1ccc(N2CSC3=C(C#N)C(c4cc(OC)ccc4OC)CC(=O)N3C2)c(OC)c1` (stereo unspecified) gave MCF10A rerep inactive, KB-V1 MDR tox inactive, KB-3-1 tox inactive, PINK1 modulator inactive and SW480 rerep inconclusive.
`CC(C)(C)c1cc(C(=O)NNc2cc(C(F)(F)F)ccc2Cl)n(Cc2ccccc2)n1` gave MCF10A rerep 21µM, KB-V1 MDR tox inconclusive, ALOX12 inh inactive, KB-3-1 tox inconclusive, PINK1 modulator inconclusive and SW480 rerep inactive.
Screening Cc1ccc(C)c(N2N=C(C(=O)Nc3ccccc3N3CCCC3)CCC2=O)c1 returned MCF10A rerep 21µM, KB-V1 MDR tox inconclusive, ALOX12 inh inactive, KB-3-1 tox inactive, PINK1 modulator inactive and SW480 rerep inconclusive.
Screening CC(NC(=O)C(C)(C)C)C1CC1 (stereo unspecified) returned ALOX12 inh inactive.
COc1ccc2nc3c(cc2c1)c(NC(=O)C1CCCO1)nn3CC(C)C (stereo unspecified) was read as MCF10A rerep inactive, KB-V1 MDR tox inactive, ALOX12 inh inactive, KB-3-1 tox inactive, PINK1 modulator inactive and SW480 rerep inconclusive.
CCc1nnc(NC(=O)c2ccc(COc3ccccc3)o2)s1 was read as MCF10A rerep inactive, KB-V1 MDR tox 14.6µM, ALOX12 inh inactive, KB-3-1 tox inactive, PINK1 modulator inactive and SW480 rerep inactive.
CCN(CC)CCNC(=O)/C(=C/c1cn(CC)c2ccccc12)NC(=O)c1cc(OC)c(OC)c(OC)c1 was read as MCF10A rerep 0.651µM, KB-V1 MDR tox inactive, ALOX12 inh inactive, KB-3-1 tox inactive, PINK1 modulator inactive and SW480 rerep inactive.
Screening Cc1ccc(NNC(=O)c2c(C)noc2C)cc1Cl returned MCF10A rerep inactive, KB-V1 MDR tox inactive, ALOX12 inh inconclusive, KB-3-1 tox inactive, PINK1 modulator inactive and SW480 rerep inactive.
Screening NS(=O)(=O)c1ccc(CCNC(=O)CSc2nc3ccccc3c(=O)n2CCC(=O)N2CCCCC2)cc1 returned MCF10A rerep 0.731µM, KB-V1 MDR tox inactive, ALOX12 inh inactive, KB-3-1 tox inactive, PINK1 modulator inactive and SW480 rerep inactive.
COc1ccc(S(=O)(=O)n2oc(=O)cc2-c2ccccc2)cc1OC was read as MCF10A rerep inactive, KB-V1 MDR tox inactive, ALOX12 inh 14.1µM, KB-3-1 tox inactive, PINK1 modulator inactive and SW480 rerep inactive.
`Cc1ccc(S(=O)(=O)N2CC=C(c3c(C)n(C)c4ccccc34)CC2)cc1` gave MCF10A rerep inconclusive, KB-V1 MDR tox inactive, ALOX12 inh inactive, KB-3-1 tox inactive, PINK1 modulator inactive and SW480 rerep inactive.
O=C(Nc1ccc(N2CCCCCC2)cc1)c1ccccc1Cl was read as MCF10A rerep 6.5µM, KB-V1 MDR tox inconclusive, ALOX12 inh inactive, KB-3-1 tox inconclusive, PINK1 modulator inactive and SW480 rerep 13µM.
For Cc1c(-c2ccc(F)cc2)nc(N)c(C#N)c1-c1ccco1 the results were MCF10A rerep inconclusive, KB-V1 MDR tox inactive, ALOX12 inh inactive, KB-3-1 tox inactive and SW480 rerep inactive.
NS(=O)(=O)c1ccc(N2N=C(c3ccccc3)CC2c2cccc(Cl)c2)cc1 (stereo unspecified) was read as MCF10A rerep inconclusive, KB-V1 MDR tox inactive, ALOX12 inh inconclusive, KB-3-1 tox inactive, PINK1 modulator inactive and SW480 rerep 3.66µM.
Screening COc1ccc(-c2cn[nH]c2-c2ccc(OCc3ccc([N+](=O)[O-])cc3)cc2O)cc1OC returned MCF10A rerep inactive, KB-V1 MDR tox 4.1µM, ALOX12 inh inactive, KB-3-1 tox inconclusive, PINK1 modulator inactive and SW480 rerep inactive.
For COc1cc(OC)c(OC)cc1CN1CCc2nc(N(C)C)[nH]c(=O)c2CC1 the results were ALOX12 inh inactive.
For Cc1ccc(OCCNS(=O)(=O)c2ccc(N3CCCC3=O)cc2)cc1C the results were MCF10A rerep inactive, KB-V1 MDR tox 16.4µM, ALOX12 inh inactive, KB-3-1 tox inconclusive, PINK1 modulator inactive and SW480 rerep inconclusive.
For Cc1sc2ncnc(N3CCC(C(=O)Nc4nc(-c5cccs5)cs4)CC3)c2c1C the results were MCF10A rerep inconclusive, KB-V1 MDR tox 5.2µM, ALOX12 inh inactive, KB-3-1 tox inconclusive, PINK1 modulator inactive and SW480 rerep inactive.
COc1cccc(CNc2ccc(F)c(Cl)c2)c1O was read as MCF10A rerep inconclusive, KB-V1 MDR tox inactive, ALOX12 inh inactive, KB-3-1 tox inactive, PINK1 modulator inactive and SW480 rerep inactive.
Screening CCCN(CC(=O)Nc1ccccc1C)C(=O)c1cc2ccccc2oc1=O returned KB-V1 MDR tox inactive, ALOX12 inh 12.6µM!, KB-3-1 tox inactive and PINK1 modulator inactive.
Screening Cc1cccc(Cn2c(COc3ccc(Cl)cc3)nc3ccccc32)c1 returned KB-V1 MDR tox inactive, ALOX12 inh inactive, KB-3-1 tox inactive and PINK1 modulator inactive.
Screening CCCn1c(=N)n(CC(=O)c2ccc([N+](=O)[O-])cc2)c2ccccc21 returned MCF10A rerep 15µM, KB-V1 MDR tox inconclusive, ALOX12 inh inconclusive, KB-3-1 tox inconclusive, PINK1 modulator inactive and SW480 rerep inactive.
For CC1CC2=C(NC(=S)NC2c2ccc(F)cc2)/C(=C/c2ccc(F)cc2)C1 (stereo unspecified) the results were MCF10A rerep inactive, KB-V1 MDR tox inactive, ALOX12 inh 25µM, KB-3-1 tox inactive, PINK1 modulator inactive and SW480 rerep inconclusive.
